IL1B secr inh: qHTS for Inhibitors of Inflammasome Signaling: IL-1-beta AlphaLISA Primary Screen. THP-1 LPS/ATP IL-1B secretion, AlphaLISA, 16 h; hits give low values. activity change, % at 57.5 µM. actives 4.7% (n = 360,000). AID 743279, 2014; in the data active means activity change below about -50%; inconclusive means mostly about -30% to -49%; further: on the % scale 0 is the no-effect control and ±100 the full control effect
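Secreted IL-1B measured by AlphaLISA bead assay after 16 h compound exposure of THP-1 cells; compounds (final up to 57.5 uM) added 1 h before LPS (250 ng/mL) and ATP (1.25 mM) stimulation; lower signal means less secretion.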
VP16 counter: VP16 counterscreen qHTS for inhibitors of ROR gamma transcriptional activity; Drosophila S2 Gal4-VP16 UAS-luciferase, luminescence, 20 h; Potency, µM (highest dose often 53.6 µM), for the others: at the highest dose activity, negative = inhibition, most hits filed as inhibitors; actives 3.5% (n = 310,000); AID 2546, 2010;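 further: Gal4-VP16 expression switched on by copper sulfate through the metallothionein promoter; potency means the concentration at half of the fitted maximal effect; on the % scale 0 is the no-effect control and ±100 the full control effect; nearly all actives have a fitted effect of over 50% in size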
SW480 rerep: A quantitative high throughput screen for small molecules that induce DNA re-replication in SW480 colon adenocarcinoma cells | SW480 DNA re-replication, Hoechst DNA content imaging, 48 h | actives 1.8% (n = 340,000) | Potency, µM (top dose mostly 46.1 µM), for the others: top-dose re-replication activation, actives largely listed as activators; further: potency means the concentration at half of the fitted maximal effect; % of control where 0% means no effect; nearly all actives have a fitted effect of over 55% in size
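SW480 cells exposed to compounds for 48 hr at 37 C, 5% CO2, then Hoechst-stained 40 min. Nuclear DNA content imaged by fluorescence scanning (405 nm excitation, 500-530 nm emission); re-replication scored as increased high-intensity nuclei.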
RORgamma inh: qHTS for inhibitors of ROR gamma transcriptional activity. actives 5.4% (n = 310,000). Nuclear receptor ROR-gamma (Mus musculus), P51450. Drosophila S2 Gal4-RORgamma UAS-luciferase reporter, 20 h. Potency, µM (top dose mostly 53.6 µM), for inactives: at the top dose activity change, negative = inhibition, actives largely listed as inhibitors; further: potency means the concentration at half of the fitted maximal effect; on the % scale 0 is the no-effect control and ±100 the full control effect; nearly all actives have a fitted effect of over 60% in size
Target sequence (P51450 whole entry, looked up, the tested form may be a part): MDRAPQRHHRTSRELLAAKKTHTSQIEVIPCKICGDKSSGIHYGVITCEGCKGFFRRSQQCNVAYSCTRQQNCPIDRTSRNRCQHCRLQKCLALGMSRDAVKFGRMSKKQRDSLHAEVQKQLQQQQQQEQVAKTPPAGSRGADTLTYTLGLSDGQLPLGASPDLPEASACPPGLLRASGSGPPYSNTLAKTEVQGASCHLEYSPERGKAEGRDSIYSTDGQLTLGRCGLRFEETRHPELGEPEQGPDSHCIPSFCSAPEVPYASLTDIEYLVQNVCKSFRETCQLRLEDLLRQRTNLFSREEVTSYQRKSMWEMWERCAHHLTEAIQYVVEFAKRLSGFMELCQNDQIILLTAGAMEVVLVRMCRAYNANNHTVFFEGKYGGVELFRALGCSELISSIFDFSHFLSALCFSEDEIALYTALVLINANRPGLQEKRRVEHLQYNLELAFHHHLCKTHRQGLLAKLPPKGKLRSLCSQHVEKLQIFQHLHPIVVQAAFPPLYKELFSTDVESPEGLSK
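Read-out: Photinus luciferase luminescence; inhibitors lower reporter signal. Insect Schneider cells with Gal4-ROR gamma fusion under metallothionein promoter, UAS reporter; 700 uM final copper sulfate induction, 20 hr, ambient temperature.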
MCF10A rerep: A quantitative high throughput screen for small molecules that induce DNA re-replication in MCF 10a normal breast cells; MCF 10A DNA re-replication, Hoechst nuclear intensity, 48 h; Potency, µM (titrated, usually from 46.1 µM), for inactives: at the top dose activity, positive = re-replication, most hits filed as activators; actives 2.9% (n = 350,000); further: potency means the concentration at half of the fitted maximal effect; % of control where 0% means no effect; nearly all actives have a fitted effect of over 50% in size
* = called active by the depositor; u = inconclusive; x = no result given; [ ] = remark or other dose. An excerpt weighted towards active compounds, which were near 11% of everything screened. Unless noted, the call rests on the fitted dose curve; in most records, active means well fitted curve in the direction sought with a large enough effect; inconclusive means small, poorly fitted or top-dose-only effect, or another doubt; inactive means no such curve, though single readings can be large; an effect the other way counts as inactive or inconclusive.

SMILES	IL1B secr inh	VP16 counter	SW480 rerep	RORgamma inh	MCF10A rerep
O=C(c1ccc(S(=O)(=O)Cc2cc(F)ccc2F)c([N+](=O)[O-])c1)N1CCOCC1	-99.8*	x	x	x	x
CCOC(=O)c1ncc2[nH]c3cccc(OC(C)C)c3c2c1C	x	u	x	17.8µM*	x
O=C(Nc1ccccc1N1CCOCC1)c1cc(-c2ccncc2)nc2ccccc12	-7.4	-2.5%[10 µM]	8.3%	3.4%	18.2%
O=C(NCc1cc(C(F)(F)F)cc(C(F)(F)F)c1)C1CC(c2ccccc2F)=NO1 (centres undefined)	-18.7	x	-3.3%	x	-0.7%
COc1cc2c(cc1OC)C(=O)N1[C@H]3c4cc(C)ccc4OC[C@@H]3[C@H](c3ccccc3)[C@]1(C)C(=O)N2	-50.5*	x	13µM*	x	14.6µM*
COC(=O)CC1c2ccccc2C(Cc2ccc3c(c2)OCO3)=C(C)N1C(=O)OC (centres undefined)	x	0.9%	x	-6.2%	x
Cc1cc(C)cc(OCC(=O)OC/C(O)=C(\C#N)c2nc3ccccc3[nH]2)c1	-97.8*	15.8µM*	u	12.6µM*	18.4%
Cc1c(-c2cccc(Cl)c2)nc2ccccc2c1C(=O)OC/C(O)=C(\C#N)c1nc2ccccc2[nH]1	7.2	2.8%	u	-28.6%	5.17µM*
N/C(=N\OC(=O)c1cccc(Cn2cc(C(F)(F)F)ccc2=O)c1)c1ccccc1	0.0	12.7%	u	33.3%	3.5%
COc1ccccc1NC(=O)Nc1nc(CC(=O)N2CCN(c3ccccc3OC)CC2)cs1	-56.1*	x	-2.0%	x	u
COc1ccc(Nc2nc3ccccc3c(=O)s2)c(OC)c1	-8.4	u	-2.4%	u	-2.3%
Cc1cc(C)c2[nH]c(=O)c(CN(Cc3ccco3)C(=S)NCC3CCCO3)cc2c1 (centres undefined)	-2.4	3.3%	0.7%	2.1%[10 µM]	-0.5%
COc1cccc(C2=Nn3c(nnc3-c3cc(OC)ccc3OC)SC2)c1	x	-5.0%	x	23.3%	x
C=CCn1c(CSc2nc3ccccc3s2)n[nH]c1=S	26.0	-24.5%	-7.1%	11.1%	1.9%
COc1ccc(OC)c2nc3c(cc12)CCC3	25.9	u	-3.2%	15.8µM*	-10.0%
COc1cc2c(cc1OC)C(=O)N1[C@H]3c4cc(Cl)ccc4OC[C@@H]3[C@H](c3ccccc3)[C@]1(C)C(=O)N2	-50.1*	x	u	x	9.2µM*
CC(C)N1CCC(=NNc2ccc(S(=O)(=O)N3CCOCC3)cc2[N+](=O)[O-])CC1	4.3	0.3%	-1.6%	8.3%	5.7%
Cc1cc(N/N=C/c2ccc(O)cc2O)nc(-n2nc(C)cc2C)n1	52.6	0.708µM*	u	1µM*	5.17µM*
CC(C)(C)c1ccc(NC(=S)NCc2cccnc2)cc1	18.4	u	-19.7%	u	u
N/C(=N\c1nc2ccccc2o1)NC(=O)c1cccc(Cl)c1	x	6.4%	4.11µM*	-34.8%	-16.1%
CSCCNC(=O)C1(C)CCN1C(=O)c1ccc(C(C)(C)C)cc1 (centres undefined)	30.8	x	x	x	x
CCC(C)[C@H]1CNC(=S)N1CCc1cc(C(F)(F)F)cc(C(F)(F)F)c1 (some centres undefined)	-55.5*	3.98µM*	0.1%	2.24µM*	u
CCCCOC(=O)c1ccc(NC(=S)NC(=O)c2c(Cl)cnn2CC)cc1	76.8	17.8µM*	3.5%[9.22 µM]	7.08µM*	-5.9%
CCOc1cccc(-c2c(C(=O)N/N=C/c3c(F)cccc3Cl)nnn2-c2nonc2N)c1	-0.3	-3.5%	9.2%	-2.3%	8.9%
COc1ccc(OC)c(NC(=O)C23CC4CC(C2)CC(n2cnc(Br)n2)(C4)C3)c1	2.6	1.8%	-1.9%	-5.1%	-8.5%
SMILES	IL1B secr inh	VP16 counter	SW480 rerep	RORgamma inh	MCF10A rerep
CCCN1C(=O)c2ccc(C(=O)Nc3nccs3)cc2C1=O	-4.5	u	-2.8%	10µM*	0.1%
Cc1nn(-c2ccccc2)c(Cl)c1/C=N/NC(=O)OC(C)(C)C	-23.1	0.9%	-11.6%	u	u
CCc1ccc(-c2csc3[n+]2CCN3C(C)=O)cc1	-9.1	-0.2%	2.31µM*	-44.3%	u
O=c1c2ccccc2c(C=NCc2ccccn2)c(O)n1-c1ccccc1	-9.1	-16.4%	11.8%	u	-2.7%
CN(C)c1ccc(-c2ccnc3c2CC(C)(C(=O)NCC2CC2)O3)cc1 (centres undefined)	19.9	x	x	x	x
Cc1ccc(NC(=O)CSc2nnc(-c3ccco3)o2)c(C)c1	0.9	5.2%	-7.6%	0.1%	-9.5%
COc1cc(OC)c(N(C)S(=O)(=O)c2cccc(C(=O)OCC(=O)N(C)Cc3ccccc3)c2)cc1Cl	0.0	x	-21.7%	x	2.0%
O=C1C(Cl)=C(Nc2ccc(O)cc2)C(=O)c2ccccc21	-104.7*	u	-11.9%	u	2.91µM*
COc1ccc(NC(=O)c2ccc3c(c2)CCN3S(=O)(=O)c2ccccc2)cc1	-56.1*	-9.5%	-0.6%	42.6%	-1.1%
CCN(CC(=O)Nc1c(F)cccc1F)C(=O)c1nn(C)c(=O)c2ccccc12	5.1	x	u	x	-5.2%
CN1/C(=C/C(=O)COC(=O)C2COc3ccccc3O2)C(C)(C)c2ccccc21 (centres undefined)	10.5	x	3.2%	x	-0.8%
c1ccc(-n2cnc3cc(NCc4ccncc4)ccc32)cc1	-7.4	u	u	u	u
N#Cc1ccccc1NC(=O)CSc1nnc(-c2ccccc2)n1-c1ccccc1	25.6	19.0%	23.1µM*	9.1%	u
CC(C)n1c(=N)c(C(=O)NCCc2ccccc2)cc2c(=O)n3ccccc3nc21	-51.9*	-3.7%	23.1µM*	-10.8%	13µM*
Cc1cc(C(F)(F)F)n2nc(C)c(-c3ccc(Cl)cc3)c2n1	-18.3	-10.2%	6.8%	-24.2%	-5.8%
Cn1cc(CN2CCCC(C(=O)c3ccc(-c4ccccc4)c(F)c3)C2)cn1 (centres undefined)	-196.6*	2.3%	u	-17.4%	14.0%
CCCCN(CC)S(=O)(=O)c1ccc(C(=O)N(CCCN(C)C)c2nc3cc(C)cc(C)c3s2)cc1	-178.3*	u	-43.2%	11.2µM*	0.0%
CCOc1cc(/C=C2\COc3ccccc3C2=O)cc(Br)c1OCC(=O)N(C)C	-103.2*	20µM*	u	u	u
O=C(N/N=C/c1ccc(F)cc1)c1cc(-c2ccccn2)nc2ccccc12	17.6	x	-1.1%	x	u
COc1ccc(-c2c(C)nc3c(-c4ccccn4)cnn3c2N)cc1	-28.2	10µM*	13.2%	5.01µM*	u
Cc1n[nH]c(=S)n(/N=C/c2ccccn2)c1=O	18.9	-6.6%	4.0%	-7.5%	-3.0%
CCCn1c(Cc2ccccc2)n[nH]c1=S	22.0	u	4.0%	15.8µM*	-3.7%
CCCCNCCOCCOc1ccc(C)cc1Br	-25.3	-10.3%	u	4.4%	u
CC(NC(=O)/C(C#N)=C/c1ccco1)c1ccccc1 (centres undefined)	-21.2	u	0.7%	-9.1%	-3.1%
CCOC(=O)[C@@H]1[C@H]2COc3cc(OC)ccc3[C@@H]2N2C(=O)N(c3cccc(Cl)c3)C(=O)[C@@]12C	-5.5	5.1%	-10.3%	11.2µM*	-0.1%
Cc1ccc(C(=O)Nc2nc(=O)n(C(=O)c3ccccc3C)s2)cc1	-65.0*	1.6%	-4.1%	36.9%	u
N#CCCn1c2ccccc2c2nc3ccccc3nc21	-91.4*	-2.7%	4.4%	14.3%	15.8%
